Shown are actives, neighbours in structure and some others; about 0.97% of the full set was active somewhere.
A1 inh – inhibitors of the anti-apoptotic protein A1, read as caspase activation | AID 2462 | 0.066% of 330,000 active | MEF A1-2A-BIM cells, Caspase-Glo 3/7 luminescence, 3 h; percent of clofoctol response, vehicle zero | caspase activation, % (no concentration beside the values);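 active = over half of replicate activation scores above 10%, or exactly half above 10 with the replicate mean above 10; inconclusive = replicate mean below 10 yet half the replicates above 10; inactive = over half of replicates below 10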
TLR9-MyD88 block – inhibitors of human TLR9-MyD88 binding; Q9NR96+Q99836; CHO BLA complementation TLR9-MyD88, CCF4 FRET ratio; inhibition, % at 4.98 µM; 0.21% of 340,000 active; AID 504734;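 active = inhibition above the mean over all tested compounds plus 3 SD, cut at about 21% in these data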;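 also: 0% = DMSO only wells and 100% = clavulanate BLA inhibitor control wells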
TLR4 MyD88 comp – inhibitors of human TLR4-MyD88 binding; O00206+Q99836; HeLa CL3-4 TLR4/MyD88 BLA complementation, FRET ratio; inhibition, % at 8.4 µM; 0.18% of 200,000 active; AID 861; in the data active = inhibition above about 25%;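 also: 0% = vehicle and 100% = reference inhibitor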
NOD2-RIPK2 inh – inhibitors of human NOD2-RIPK2 interaction | 0.38% of 360,000 active | O43353 | CHO BLA complementation NOD2-RIPK2, CCF4 ratio | inhibition, % at 4.98 µM; in the data active = inhibition above about 21%;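 also: 0% = vehicle only and 100% = reference blocker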
Target sequence (O43353 whole entry, looked up): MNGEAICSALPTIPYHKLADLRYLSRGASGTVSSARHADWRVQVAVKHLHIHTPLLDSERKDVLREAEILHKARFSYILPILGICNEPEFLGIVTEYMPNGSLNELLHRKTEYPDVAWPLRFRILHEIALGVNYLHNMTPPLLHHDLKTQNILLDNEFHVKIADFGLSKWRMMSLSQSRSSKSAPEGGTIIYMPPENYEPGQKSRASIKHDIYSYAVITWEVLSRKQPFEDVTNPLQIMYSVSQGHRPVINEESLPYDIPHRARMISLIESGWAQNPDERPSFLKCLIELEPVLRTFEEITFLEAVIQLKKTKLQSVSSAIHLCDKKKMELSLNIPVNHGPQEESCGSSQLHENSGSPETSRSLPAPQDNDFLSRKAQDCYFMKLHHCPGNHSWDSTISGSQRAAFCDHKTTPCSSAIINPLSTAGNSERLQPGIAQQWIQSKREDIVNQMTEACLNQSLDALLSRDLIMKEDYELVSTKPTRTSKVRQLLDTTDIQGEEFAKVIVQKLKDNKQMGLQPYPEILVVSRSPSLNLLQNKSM
Beta2AR agonist – agonists of human beta-2 adrenergic receptor inducing internalization | P07550 | 0.43% of 340,000 active | Am2.2-beta2AR cells, FAP receptor internalization, flow cytometry | AID 504454 | response, % (no concentration beside the values);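 active = response above a set limit, near 3 SD of response in nonfluorescent compounds, cut at about 42% in these data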
NTR1 ag – NTR1 (human) agonism; NTR1-U2OS beta-arrestin-GFP spot imaging, agonist mode; activation, % at 20 µM; 0.17% of 330,000 active; AID 493036;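 active = activation at or above 40% of the spot to cytoplasm intensity ratio, with at least 20 cells analyzed; inconclusive = wells under 20 cells, flagged as cytotoxic or low count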;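 also: 0% = DMSO without peptide and 100% = 100 nM NTR1 peptide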
TLR9-MyD88 cf – TLR9-MyD88 interaction inhibition, confirmation; inhibition, % at 4.98 µM; AID 540250; 51% of 680 active; shares compounds with TLR9-MyD88 block; CHO TLR9/MyD88 BLA complementation, CCF4 FRET ratio;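 active = mean inhibition across three repeats above about 21% taken from the earlier screen, limit read from the data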;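 also: blue over green emission ratio reports constitutive TLR9 MyD88 association via BLA complementation; 0% = DMSO vehicle wells and 100% = clavulanate BLA inhibitor wells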
BLA counter-1 – non-selective beta-lactamase inhibitors in TLR9-MyD88 counter-screen | shares compounds with TLR9-MyD88 block | CHO-BLA cells, CCF4 FRET ratio, BLA reporter | inhibition, % at 4.98 µM | 7% of 680 active | AID 540251;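 active = mean inhibition above a 50% cutoff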;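 also: counterscreen of TLR9-MyD88 hits on CMV-driven BLA in CHO-K1 cells; 0% = DMSO alone and 100% = clavulanate blocking BLA; higher means less blue over green ratio so more BLA blockade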
TLR9 CHO tox – counter-screen for TLR9-MyD88 inhibitors: cytotoxicity in CHO cells; shares compounds with TLR9-MyD88 block; luminescence; inhibition, % at 4.98 µM; 39% of 680 active; in the data active = inhibition above about 11%
NOD2 RIPK2 conf – confirmation of human NOD2-RIPK2 interaction inhibitors. shares compounds with NOD2-RIPK2 inh. inhibition, % at 4.98 µM. CHO cells, NOD2-RIPK2 BLA complementation, CCF4 FRET. 70% of 1,200 active. AID 624370;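 active = mean inhibition across replicates above a set limit taken from the earlier primary screen, cut at about 21% in these data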;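 also: 0% = DMSO-only wells and the high end = clavulanate BLA-blocked wells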
BLA counter-2 – counter-screen for NOD2-RIPK2 interaction inhibitors: BLA reporter. shares compounds with NOD2-RIPK2 inh. CHO BLA reporter, CCF4 FRET ratio, counterscreen. inhibition, % at 4.98 µM. 57% of 1,200 active. AID 624371;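 active = mean inhibition above the low-control mean inhibition plus three low-control SD, cut at about 11% in these data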;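 also: 0% = DMSO only wells and 100% = clavulanate high control wells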
Numbers without * were called inactive; ? = inconclusive; / = no result given.

SMILES	A1 inh	TLR9-MyD88 block	TLR4 MyD88 comp	NOD2-RIPK2 inh	Beta2AR agonist	NTR1 ag	TLR9-MyD88 cf	BLA counter-1	TLR9 CHO tox	NOD2 RIPK2 conf	BLA counter-2
COc1cc(/C=C2\Oc3cc(O)ccc3C2=O)ccc1O	-0.3	31.4*	/	43.8*	-85.3	-0.6	14.8	18.6	-2.1	43.2*	46.6*
O=C(Nc1ccccc1)C1=C(c2ccccc2)S(=O)(=O)CCS1(=O)=O	/	21.8*	10.6	49.7*	28.4	/	19.4	1.2	97.1*	60.0*	11.9*
Cc1cc(C)c(C2=CC(c3ccccc3)n3ncnc3N2)cc1C (stereo not given)	0.5	/	/	/	/	-0.1	/	/	/	/	/
O=C1CN(C(=O)COC(=O)Cc2ccccc2F)c2ccccc2N1	-0.5	-1.5	/	-12.8	5.0	-0.4	/	/	/	/	/
COc1cccc(-c2ccc(NC(=O)C3CCCN(Cc4cnc(N(C)C)s4)C3)cc2)c1 (stereo not given)	-1.6	-1.8	/	5.8	11.6	6.6	/	/	/	/	/
Cc1nnc(N2C(=O)c3cccc4c([N+](=O)[O-])ccc(c34)C2=O)s1	0.4	79.9*	/	91.1*	25.4	6.2	66.9*	84.3*	58.5*	92.5*	87.2*
CCc1cc2c(=O)c(-c3cnn(-c4ccccc4)c3)c(C)oc2cc1OCC(=O)Nc1ccc(F)c(F)c1	0.4	4.7	-4.2	9.4	-7.0	1.9	/	/	/	/	/
COc1ccc(NC(=O)C(c2ccncc2)n2c(=O)c(-c3ccccc3)nc3ccccc32)cc1 (stereo not given)	/	/	/	-2.0	/	/	/	/	/	/	/
CCN(CC)c1ccc(C(=C2C=CC(=[N+](CC)CC)C=C2)c2ccccc2)cc1	/	52.6*	/	41.0*	59.3*	/	83.0*	18.2	100.8*	32.3*	22.0*
CCC1(O)C(=O)OCc2c1cc1n(c2=O)Cc2cc3cc(O)ccc3nc2-1 (stereo not given)	/	29.5*	/	26.0*	6.7	/	18.6	20.5	63.3*	42.4*	33.5*
CCOc1ccc2[nH]c3c(N4CCN(C(=O)c5ccco5)CC4)ncnc3c2c1	-0.4	/	/	-3.8	/	0.7	/	/	/	/	/
CC(=O)Oc1ccc(-c2cc3c(OC(C)=O)cc(OC(C)=O)cc3oc2=O)cc1	-2.6	37.0*	/	41.5*	-3.7	-4.3	22.9*	25.7	3.4	52.9*	56.9*
Oc1ccc(C2C=C(c3ccc(F)cc3)Nc3ncnn32)cc1 (stereo not given)	/	39.8*	/	50.5*	7.2	/	6.8	4.0	-0.4	37.4*	45.6*
O=C(CN1C(=O)c2cccc3cccc1c23)Nc1ccccc1C(=O)NCc1ccco1	1.3	31.7*	-3.9	23.0*	9.2	3.0	7.9	11.9	3.1	22.0*	22.1*
CC(=O)Nc1cc2c3c(cccc3c1)-c1ccccc1-2	/	24.3*	/	22.3*	-132.1	/	17.0	14.9	1.4	19.2	36.5*
CCCCCCSc1cc(-c2nc3cnccn3c2NCCCC)ccc1OC	-0.2	40.6*	/	44.1*	-27.5	3.4	26.2*	28.7	14.1*	39.6*	52.0*
CCN(CC)c1ccc(/C=C/C(=O)C2C(=O)C=C(C)OC2=O)cc1 (stereo not given)	?	21.1*	17.7	22.9*	-75.5	3.2	36.2*	38.0	10.7*	27.7*	47.2*
CN(C)/C=C1\C(=O)ON=C1c1ccccc1	0.4	-2.8	-1.8	-4.6	9.5	2.1	/	/	/	/	/
Cc1cccc(NC(=O)c2cc(-c3cc(Cl)ccc3O)n[nH]2)c1	0.5	22.8*	/	-39.7	2.4	1.9	-5.5	-2.0	-10.0	/	/
COC(=O)c1c(-c2ccc(N(C)C)cc2)sc2ccc(OC)cc12	-1.1	28.3*	/	38.4*	-3.0	9.9	34.9*	42.1	2.2	49.0*	66.0*
CN(C)c1ccc(/C=C/c2ccc3ccccc3n2)cc1	-8.9	27.7*	/	45.8*	-53.8	/	38.4*	52.9*	53.1*	58.4*	71.2*
COc1cc(/C=C/C(=O)O)ccc1O	-0.6	-1.1	/	-7.0	2.7	5.3	/	/	/	/	/
CS(=O)(=O)c1nc(-c2ccc(F)cc2)cc(C(F)(F)F)n1	/	40.0*	15.2	62.1*	72.8*	/	34.6*	8.0	97.4*	62.0*	12.4*
Cc1ccc(N2C(=O)Cc3ccccc3C2=O)cc1	-0.3	22.2*	/	-4.3	6.7	1.1	41.6*	40.5	-0.2	/	/
COc1ccc(-c2nn(CC(=O)Nc3ccc(Cl)c(Cl)c3)c(=O)c3ccccc23)cc1	-0.3	-1.1	4.1	-2.5	-4.5	-0.9	/	/	/	/	/
SMILES	A1 inh	TLR9-MyD88 block	TLR4 MyD88 comp	NOD2-RIPK2 inh	Beta2AR agonist	NTR1 ag	TLR9-MyD88 cf	BLA counter-1	TLR9 CHO tox	NOD2 RIPK2 conf	BLA counter-2
N#CC1=C(N)Oc2cc(O)ccc2C1c1cccnc1 (stereo not given)	0.7	-2.8	-7.6	2.7	-2.9	0.2	/	/	/	/	/
COc1cc(/C=C2\CC/C(=C\c3cc(OC)c(OC)c(OC)c3)C2=O)cc(OC)c1OC	0.1	-2.2	-3.8	1.8	7.6	0.7	/	/	/	/	/
Nc1nnc(-c2cc3ccccc3oc2=O)s1	0.4	14.0	13.8	11.8	25.7	-0.4	/	/	/	/	/
CCN(CC)S(=O)(=O)c1ccc(N2CCN(C)CC2)c(NC(=O)CN2C(=O)NC3(CCCCC3)C2=O)c1	/	0.0	/	-10.1	-0.9	/	/	/	/	/	/
CN=c1scc(-c2cccs2)n1/N=C/c1ccccc1O	-1.1	26.2*	-5.2	6.5	-6.5	10.1	7.7	5.8	9.3	/	/
N#Cc1ccccc1OCC(=O)OCC(=O)c1ccc[nH]1	0.2	-10.8	/	-6.8	-3.2	-1.6	/	/	/	/	/
COc1ccc(C2C=C(c3ccc(C)cc3)Nc3ncnn32)cc1 (stereo not given)	/	40.6*	19.1	51.7*	-12.4	/	-2.1	1.3	-1.0	10.6	10.0
Cc1ccccc1OCCc1c(C)[nH]c(=S)[nH]c1=O	-0.5	6.8	-0.2	8.2	17.5	-1.5	/	/	/	/	/
NC[C@H](Cc1ccccc1)NCCCCC1CCCCC1	0.0	7.9	/	0.3	-1.8	2.9	/	/	/	/	/
Cc1cc(OCc2cc(C(=O)N(C)CCCN3CCOCC3)no2)cc(C)c1Cl	2.1	-8.5	/	-4.8	6.0	-0.2	/	/	/	/	/

Assay outcomes deposited in PubChem BioAssay by several laboratories.
